# Assay results published in the supplement of paper PMC11732987, “Enantioselective OTUD7B fragment discovery through chemoproteomics screening and high-throughput optimisation” (Communications Chemistry, 2025).
# Unmarked numbers belong to inactive results.
# How the values were obtained:
# Experiment in all cases: log2 ratio of Biotin-Ahx-Ub-VS probe labelling (fragment/DMSO); higher = less target engagement (more negative = stronger competition), active = hit call of the paper (q ≤ 0.05, log2 ratio ≤ -1)
# Settings in all cases: compound concentration: 200 uM; treatment time: 3 h
# USP9X = USP9X (UniProt Q93008)
# Outline: (§1)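 HEK293T lysate (495 µg per sample, in Tris/CHAPS/IGEPAL buffer with protease inhibitors) was exposed in triplicate for 3 h to fragment at 200 µM or to vehicle, then to Biotin-Ahx-Ub-VS at 0.5 µM final for 1 h. Labelled DUBs were enriched on NeutrAvidin, digested with LysC and trypsin, and analysed by diaPASEF LC-MS/MS. Spectronaut label-free quantities were normalised to the global median, and values are average log2 ratios of fragment over vehicle from an unpaired t-test. Only proteins with ≥2 unique peptides were used.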
# UniProt O00487 = target: UniProt O00487
# UniProt O00487, sequence (O00487 whole entry): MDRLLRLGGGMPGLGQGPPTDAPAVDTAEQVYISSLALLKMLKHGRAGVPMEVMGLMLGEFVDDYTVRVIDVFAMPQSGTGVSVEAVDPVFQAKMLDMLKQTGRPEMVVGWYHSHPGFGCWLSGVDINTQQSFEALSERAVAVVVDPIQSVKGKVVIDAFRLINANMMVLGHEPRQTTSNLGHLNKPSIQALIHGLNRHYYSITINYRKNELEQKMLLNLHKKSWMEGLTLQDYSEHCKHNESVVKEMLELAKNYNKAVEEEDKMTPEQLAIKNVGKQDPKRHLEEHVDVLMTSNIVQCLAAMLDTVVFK
# Outline: as §1
# UniProt O00507 = target: UniProt O00507
# UniProt O00507, sequence (O00507 whole entry): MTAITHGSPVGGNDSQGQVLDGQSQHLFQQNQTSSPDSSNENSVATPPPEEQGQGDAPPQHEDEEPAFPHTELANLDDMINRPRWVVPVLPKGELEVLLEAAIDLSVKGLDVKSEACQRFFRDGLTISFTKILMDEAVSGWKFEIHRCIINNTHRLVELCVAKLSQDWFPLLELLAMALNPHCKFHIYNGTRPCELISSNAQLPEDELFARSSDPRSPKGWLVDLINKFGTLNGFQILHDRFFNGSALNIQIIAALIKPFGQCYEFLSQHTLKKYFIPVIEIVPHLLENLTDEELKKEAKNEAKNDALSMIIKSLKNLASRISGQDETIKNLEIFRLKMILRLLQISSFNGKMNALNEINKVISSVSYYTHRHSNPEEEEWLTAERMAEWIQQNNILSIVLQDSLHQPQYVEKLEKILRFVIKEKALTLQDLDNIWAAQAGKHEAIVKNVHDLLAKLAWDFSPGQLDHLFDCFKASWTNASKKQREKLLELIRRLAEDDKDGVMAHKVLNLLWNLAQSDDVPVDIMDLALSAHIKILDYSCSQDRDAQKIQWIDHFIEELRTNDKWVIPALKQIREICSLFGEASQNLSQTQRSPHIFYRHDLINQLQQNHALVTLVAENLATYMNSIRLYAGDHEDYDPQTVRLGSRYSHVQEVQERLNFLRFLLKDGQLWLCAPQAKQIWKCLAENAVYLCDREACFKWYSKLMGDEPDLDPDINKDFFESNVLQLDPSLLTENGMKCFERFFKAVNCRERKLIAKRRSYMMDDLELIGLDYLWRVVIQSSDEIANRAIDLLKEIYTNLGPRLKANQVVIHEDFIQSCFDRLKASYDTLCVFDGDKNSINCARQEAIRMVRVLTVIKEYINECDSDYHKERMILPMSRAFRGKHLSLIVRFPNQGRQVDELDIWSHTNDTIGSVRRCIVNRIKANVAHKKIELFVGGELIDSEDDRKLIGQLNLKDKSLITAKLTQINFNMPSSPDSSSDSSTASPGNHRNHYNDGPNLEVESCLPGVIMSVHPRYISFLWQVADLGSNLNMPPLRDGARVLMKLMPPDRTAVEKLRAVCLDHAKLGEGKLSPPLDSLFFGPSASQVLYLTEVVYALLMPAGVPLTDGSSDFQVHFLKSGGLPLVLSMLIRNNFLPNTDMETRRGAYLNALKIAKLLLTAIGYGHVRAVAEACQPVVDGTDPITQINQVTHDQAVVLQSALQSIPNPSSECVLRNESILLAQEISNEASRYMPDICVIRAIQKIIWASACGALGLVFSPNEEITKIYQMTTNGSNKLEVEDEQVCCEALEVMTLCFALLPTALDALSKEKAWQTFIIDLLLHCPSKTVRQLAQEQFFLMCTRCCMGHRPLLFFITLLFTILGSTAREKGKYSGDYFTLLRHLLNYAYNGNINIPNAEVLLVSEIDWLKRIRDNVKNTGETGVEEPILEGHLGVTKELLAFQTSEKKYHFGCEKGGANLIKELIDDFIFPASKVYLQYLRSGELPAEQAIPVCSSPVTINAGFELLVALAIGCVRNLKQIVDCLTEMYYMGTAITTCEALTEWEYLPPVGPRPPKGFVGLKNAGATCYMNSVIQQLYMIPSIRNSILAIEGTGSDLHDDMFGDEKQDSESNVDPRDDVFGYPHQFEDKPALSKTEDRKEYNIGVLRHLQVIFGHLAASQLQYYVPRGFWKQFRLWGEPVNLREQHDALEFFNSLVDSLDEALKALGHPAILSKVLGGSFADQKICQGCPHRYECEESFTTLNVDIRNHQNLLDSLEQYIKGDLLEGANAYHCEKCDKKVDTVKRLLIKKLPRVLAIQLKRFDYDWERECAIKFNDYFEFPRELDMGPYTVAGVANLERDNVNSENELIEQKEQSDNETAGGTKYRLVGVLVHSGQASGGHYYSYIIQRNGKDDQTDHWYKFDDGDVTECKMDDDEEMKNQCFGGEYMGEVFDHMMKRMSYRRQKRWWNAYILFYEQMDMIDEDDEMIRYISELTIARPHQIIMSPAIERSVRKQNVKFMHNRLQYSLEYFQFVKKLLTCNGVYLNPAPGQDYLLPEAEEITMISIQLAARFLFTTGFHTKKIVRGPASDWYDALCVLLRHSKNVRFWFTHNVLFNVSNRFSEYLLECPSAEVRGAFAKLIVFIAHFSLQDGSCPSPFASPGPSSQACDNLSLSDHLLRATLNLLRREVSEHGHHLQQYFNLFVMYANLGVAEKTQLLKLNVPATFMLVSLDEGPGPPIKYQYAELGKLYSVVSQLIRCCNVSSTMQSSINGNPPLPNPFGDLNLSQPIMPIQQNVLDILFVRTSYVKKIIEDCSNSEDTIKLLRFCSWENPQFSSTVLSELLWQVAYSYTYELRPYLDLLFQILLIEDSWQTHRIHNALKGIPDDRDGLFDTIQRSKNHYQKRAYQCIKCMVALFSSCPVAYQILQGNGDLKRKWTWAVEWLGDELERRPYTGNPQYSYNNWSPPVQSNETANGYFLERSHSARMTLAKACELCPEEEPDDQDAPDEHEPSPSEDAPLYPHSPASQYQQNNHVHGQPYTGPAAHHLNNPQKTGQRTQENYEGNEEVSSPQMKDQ
# Outline: as §1
# UniProt P51784 = target: UniProt P51784
# UniProt P51784, sequence (P51784 whole entry): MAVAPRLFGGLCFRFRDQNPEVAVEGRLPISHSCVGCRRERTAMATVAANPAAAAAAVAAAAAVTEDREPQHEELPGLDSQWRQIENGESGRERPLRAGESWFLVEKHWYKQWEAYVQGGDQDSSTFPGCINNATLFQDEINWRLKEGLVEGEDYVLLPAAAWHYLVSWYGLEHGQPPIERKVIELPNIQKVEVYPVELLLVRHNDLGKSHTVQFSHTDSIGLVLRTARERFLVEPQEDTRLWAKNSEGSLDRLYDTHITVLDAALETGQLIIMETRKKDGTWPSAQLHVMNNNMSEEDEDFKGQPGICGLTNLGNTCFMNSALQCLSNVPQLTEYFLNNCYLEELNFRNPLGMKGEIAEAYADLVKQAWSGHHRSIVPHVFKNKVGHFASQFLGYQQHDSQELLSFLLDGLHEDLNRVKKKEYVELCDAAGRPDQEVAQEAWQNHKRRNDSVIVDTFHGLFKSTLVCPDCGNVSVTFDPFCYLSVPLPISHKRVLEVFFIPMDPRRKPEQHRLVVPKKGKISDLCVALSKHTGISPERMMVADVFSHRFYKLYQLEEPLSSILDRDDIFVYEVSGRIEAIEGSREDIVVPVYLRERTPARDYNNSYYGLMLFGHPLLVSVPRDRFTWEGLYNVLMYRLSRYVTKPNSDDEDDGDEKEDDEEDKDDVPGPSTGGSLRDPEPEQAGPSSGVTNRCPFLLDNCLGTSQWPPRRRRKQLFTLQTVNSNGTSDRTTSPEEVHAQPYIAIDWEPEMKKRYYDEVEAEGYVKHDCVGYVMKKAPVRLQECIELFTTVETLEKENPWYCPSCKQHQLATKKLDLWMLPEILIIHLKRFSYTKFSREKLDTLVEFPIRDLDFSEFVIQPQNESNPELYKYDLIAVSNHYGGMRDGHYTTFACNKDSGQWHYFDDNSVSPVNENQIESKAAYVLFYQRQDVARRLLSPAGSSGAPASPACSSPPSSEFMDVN
# Outline: as §1
# UniProt Q5T2D3 = target: T1, UniProt Q5T2D3
# T1 sequence (whole entry): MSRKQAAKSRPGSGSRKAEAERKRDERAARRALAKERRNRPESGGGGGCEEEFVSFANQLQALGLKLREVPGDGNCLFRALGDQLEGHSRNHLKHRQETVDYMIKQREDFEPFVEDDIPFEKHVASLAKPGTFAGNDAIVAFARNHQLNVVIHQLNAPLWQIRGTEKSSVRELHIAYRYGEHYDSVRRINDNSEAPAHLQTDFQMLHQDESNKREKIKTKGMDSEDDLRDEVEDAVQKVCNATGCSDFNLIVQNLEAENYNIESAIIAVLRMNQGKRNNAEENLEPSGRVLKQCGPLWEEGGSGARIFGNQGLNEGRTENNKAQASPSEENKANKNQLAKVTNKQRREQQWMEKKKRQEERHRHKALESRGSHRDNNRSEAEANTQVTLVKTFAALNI
# Outline: as §1
# UniProt Q8TE49 = target: T2, UniProt Q8TE49
# T2 sequence (whole entry): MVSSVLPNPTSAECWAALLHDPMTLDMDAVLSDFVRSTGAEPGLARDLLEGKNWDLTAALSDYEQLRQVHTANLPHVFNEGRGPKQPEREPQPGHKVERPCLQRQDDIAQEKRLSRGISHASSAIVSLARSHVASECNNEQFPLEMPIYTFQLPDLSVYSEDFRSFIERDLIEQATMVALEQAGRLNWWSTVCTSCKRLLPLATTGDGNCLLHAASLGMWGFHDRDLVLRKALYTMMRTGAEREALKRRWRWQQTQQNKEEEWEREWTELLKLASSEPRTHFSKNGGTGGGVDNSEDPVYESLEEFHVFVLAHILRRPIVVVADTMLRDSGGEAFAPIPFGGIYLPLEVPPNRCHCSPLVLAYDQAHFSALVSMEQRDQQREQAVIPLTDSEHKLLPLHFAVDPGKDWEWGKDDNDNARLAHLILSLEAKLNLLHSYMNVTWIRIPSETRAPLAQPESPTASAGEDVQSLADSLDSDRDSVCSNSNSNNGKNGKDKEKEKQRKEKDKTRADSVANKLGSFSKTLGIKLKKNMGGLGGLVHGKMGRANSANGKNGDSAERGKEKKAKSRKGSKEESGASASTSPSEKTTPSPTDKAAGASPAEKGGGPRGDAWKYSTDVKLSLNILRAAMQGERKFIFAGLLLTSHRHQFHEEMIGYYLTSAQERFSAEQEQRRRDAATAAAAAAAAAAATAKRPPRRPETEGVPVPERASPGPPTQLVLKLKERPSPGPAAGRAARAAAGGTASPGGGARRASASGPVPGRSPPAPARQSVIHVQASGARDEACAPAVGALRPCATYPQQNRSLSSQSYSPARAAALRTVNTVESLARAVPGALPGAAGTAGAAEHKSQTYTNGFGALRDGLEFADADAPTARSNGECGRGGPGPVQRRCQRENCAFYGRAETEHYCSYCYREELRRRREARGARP
# Outline: as §1
# UniProt Q9P2H5 = target: T3, UniProt Q9P2H5
# T3 sequence (whole entry): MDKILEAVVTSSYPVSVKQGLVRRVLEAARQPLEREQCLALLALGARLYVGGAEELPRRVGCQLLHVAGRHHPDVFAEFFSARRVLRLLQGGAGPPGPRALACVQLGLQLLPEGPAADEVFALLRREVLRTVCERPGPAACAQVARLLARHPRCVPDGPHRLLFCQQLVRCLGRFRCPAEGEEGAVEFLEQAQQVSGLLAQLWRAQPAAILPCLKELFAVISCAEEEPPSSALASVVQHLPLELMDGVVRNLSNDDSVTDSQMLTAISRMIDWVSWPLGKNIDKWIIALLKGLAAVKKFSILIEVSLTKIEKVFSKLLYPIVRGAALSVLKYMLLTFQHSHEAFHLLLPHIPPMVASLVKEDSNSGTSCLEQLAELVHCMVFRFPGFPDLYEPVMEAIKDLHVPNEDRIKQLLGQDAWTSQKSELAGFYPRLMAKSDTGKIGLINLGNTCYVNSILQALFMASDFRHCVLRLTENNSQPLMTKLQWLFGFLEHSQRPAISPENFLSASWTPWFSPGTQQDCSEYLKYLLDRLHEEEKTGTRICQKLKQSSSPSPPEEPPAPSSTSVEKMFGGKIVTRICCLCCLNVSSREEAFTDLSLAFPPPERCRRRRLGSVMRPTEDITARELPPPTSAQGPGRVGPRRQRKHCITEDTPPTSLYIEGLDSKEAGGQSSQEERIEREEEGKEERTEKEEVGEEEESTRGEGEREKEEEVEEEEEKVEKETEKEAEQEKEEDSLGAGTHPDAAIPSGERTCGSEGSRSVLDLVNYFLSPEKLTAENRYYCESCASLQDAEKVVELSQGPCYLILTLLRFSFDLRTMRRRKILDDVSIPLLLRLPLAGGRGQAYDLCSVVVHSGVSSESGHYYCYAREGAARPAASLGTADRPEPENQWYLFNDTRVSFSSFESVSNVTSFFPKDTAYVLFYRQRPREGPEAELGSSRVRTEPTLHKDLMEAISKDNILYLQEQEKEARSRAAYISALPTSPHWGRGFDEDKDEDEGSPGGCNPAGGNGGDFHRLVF
# Outline: as §1
# UniProt Q9UGI0 = target: T4, UniProt Q9UGI0
# T4 sequence (whole entry): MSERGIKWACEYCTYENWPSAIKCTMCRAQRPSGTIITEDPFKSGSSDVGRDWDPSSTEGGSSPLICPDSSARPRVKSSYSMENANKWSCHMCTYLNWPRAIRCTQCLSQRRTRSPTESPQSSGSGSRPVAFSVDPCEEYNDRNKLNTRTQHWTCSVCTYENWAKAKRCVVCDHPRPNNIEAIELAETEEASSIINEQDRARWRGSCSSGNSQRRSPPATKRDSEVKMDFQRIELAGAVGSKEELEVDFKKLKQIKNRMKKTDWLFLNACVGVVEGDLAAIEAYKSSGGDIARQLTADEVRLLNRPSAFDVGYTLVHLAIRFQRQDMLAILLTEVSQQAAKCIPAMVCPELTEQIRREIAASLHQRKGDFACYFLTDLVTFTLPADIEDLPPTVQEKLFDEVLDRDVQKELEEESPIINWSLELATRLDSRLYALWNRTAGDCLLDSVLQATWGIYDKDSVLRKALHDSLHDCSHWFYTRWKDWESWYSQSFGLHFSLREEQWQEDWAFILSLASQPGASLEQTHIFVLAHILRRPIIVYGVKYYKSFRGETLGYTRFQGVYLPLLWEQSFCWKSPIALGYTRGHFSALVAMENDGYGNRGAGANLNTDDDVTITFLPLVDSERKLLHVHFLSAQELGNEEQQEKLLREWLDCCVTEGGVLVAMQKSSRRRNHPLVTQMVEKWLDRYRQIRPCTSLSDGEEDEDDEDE
# Outline: as §1
# YOD1 = target: T5, YOD1 (UniProt Q5VVQ6)
# T5 sequence (whole entry): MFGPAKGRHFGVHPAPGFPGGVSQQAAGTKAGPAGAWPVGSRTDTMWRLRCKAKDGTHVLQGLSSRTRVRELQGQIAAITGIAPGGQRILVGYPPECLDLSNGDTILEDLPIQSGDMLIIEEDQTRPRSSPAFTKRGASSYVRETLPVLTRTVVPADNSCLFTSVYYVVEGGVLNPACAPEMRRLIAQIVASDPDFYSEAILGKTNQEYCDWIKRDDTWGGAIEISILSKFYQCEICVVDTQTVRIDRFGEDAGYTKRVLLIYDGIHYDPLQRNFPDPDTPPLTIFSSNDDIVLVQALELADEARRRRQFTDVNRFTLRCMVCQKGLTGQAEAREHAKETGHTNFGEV
# Outline: as §1
structure (smiles),measurement,setting,value
O=C(CCl)N1CC=C(c2c[nH]c3ccccc23)CC1,log2 ratio of Biotin-Ahx-Ub-VS probe labelling,USP9X,-0.82
same,log2 ratio of Biotin-Ahx-Ub-VS probe labelling,UniProt O00487,-0.0429
same,log2 ratio of Biotin-Ahx-Ub-VS probe labelling,UniProt O00507,-1.28 (active)
same,log2 ratio of Biotin-Ahx-Ub-VS probe labelling,UniProt P51784,-0.291
same,log2 ratio of Biotin-Ahx-Ub-VS probe labelling,UniProt Q5T2D3,-0.405
same,log2 ratio of Biotin-Ahx-Ub-VS probe labelling,UniProt Q8TE49,-0.72
same,log2 ratio of Biotin-Ahx-Ub-VS probe labelling,UniProt Q9P2H5,-0.734
same,log2 ratio of Biotin-Ahx-Ub-VS probe labelling,UniProt Q9UGI0,-1.14 (active)
same,log2 ratio of Biotin-Ahx-Ub-VS probe labelling,YOD1,-0.219
